# In article PMC7862700, “An all-to-all approach to the identification of sequence-specific readers for epigenetic DNA modifications on cytosine”:
# Experiments:
# Assay in all cases: DAPPL (digital affinity profiling via proximity ligation, sequencing); 10 mM Tris-HCl pH 7.5, 50 mM NaCl, 1 mM DTT, 4% glycerol, room temperature, 30 min; GST-TFs on glutathione beads, 16-mer random dsDNA library, 0.1% formaldehyde crosslink after washing; high values mean tight binding
# FLI1 = target: T1, FLI1 (Homo sapiens, UniProt Q01543 1-452); details: protein: recombinant; tags: N-terminal GST; dsDNA, one strand shown
# T1 sequence: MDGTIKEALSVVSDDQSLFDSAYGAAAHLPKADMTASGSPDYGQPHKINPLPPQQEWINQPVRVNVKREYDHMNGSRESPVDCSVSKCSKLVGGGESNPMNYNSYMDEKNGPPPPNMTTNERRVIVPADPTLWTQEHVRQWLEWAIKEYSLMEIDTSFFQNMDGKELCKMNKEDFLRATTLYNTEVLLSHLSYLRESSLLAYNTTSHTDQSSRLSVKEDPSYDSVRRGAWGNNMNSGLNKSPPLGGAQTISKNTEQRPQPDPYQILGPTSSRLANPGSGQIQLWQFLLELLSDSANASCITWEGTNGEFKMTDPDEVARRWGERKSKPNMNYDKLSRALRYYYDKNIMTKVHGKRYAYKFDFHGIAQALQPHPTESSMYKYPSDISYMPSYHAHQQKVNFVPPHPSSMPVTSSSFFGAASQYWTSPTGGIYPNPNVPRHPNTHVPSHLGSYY
# Outline: (§1)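 Binding signal is given per hexamer as its read frequency for a factor divided by its frequency in the tag-only sample. GST-fused human transcription factors were expressed in yeast, captured on glutathione beads, barcoded with DNA and pooled with that sample, then incubated with 200 nmole of a 16-mer random double-stranded DNA library in Tris/NaCl/DTT/glycerol buffer for 30 min at room temperature. The pools were then washed, crosslinked, proximity-ligated, amplified by PCR and sequenced on an Illumina NextSeq500.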
# ELK1 = target: T2, ELK1 (Homo sapiens, UniProt P19419 1-428); details: protein: recombinant; tags: N-terminal GST; dsDNA, one strand shown
# T2 sequence: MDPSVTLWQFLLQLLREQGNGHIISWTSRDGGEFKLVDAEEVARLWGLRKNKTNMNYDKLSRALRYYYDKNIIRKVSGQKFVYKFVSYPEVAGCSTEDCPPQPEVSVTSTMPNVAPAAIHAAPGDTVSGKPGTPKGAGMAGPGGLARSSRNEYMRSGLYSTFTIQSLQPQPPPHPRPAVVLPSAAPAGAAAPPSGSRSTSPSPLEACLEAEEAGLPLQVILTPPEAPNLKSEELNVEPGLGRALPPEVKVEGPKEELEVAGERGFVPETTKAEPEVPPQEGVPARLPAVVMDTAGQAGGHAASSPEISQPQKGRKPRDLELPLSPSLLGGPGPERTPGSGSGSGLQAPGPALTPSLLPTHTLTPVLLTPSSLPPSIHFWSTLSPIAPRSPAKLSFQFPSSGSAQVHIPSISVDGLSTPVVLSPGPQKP
# Outline: as §1
# GABPA = target: T3, GABPA (Homo sapiens, UniProt Q06546 1-454); details: protein: recombinant; tags: N-terminal GST; dsDNA, one strand shown
# T3 sequence: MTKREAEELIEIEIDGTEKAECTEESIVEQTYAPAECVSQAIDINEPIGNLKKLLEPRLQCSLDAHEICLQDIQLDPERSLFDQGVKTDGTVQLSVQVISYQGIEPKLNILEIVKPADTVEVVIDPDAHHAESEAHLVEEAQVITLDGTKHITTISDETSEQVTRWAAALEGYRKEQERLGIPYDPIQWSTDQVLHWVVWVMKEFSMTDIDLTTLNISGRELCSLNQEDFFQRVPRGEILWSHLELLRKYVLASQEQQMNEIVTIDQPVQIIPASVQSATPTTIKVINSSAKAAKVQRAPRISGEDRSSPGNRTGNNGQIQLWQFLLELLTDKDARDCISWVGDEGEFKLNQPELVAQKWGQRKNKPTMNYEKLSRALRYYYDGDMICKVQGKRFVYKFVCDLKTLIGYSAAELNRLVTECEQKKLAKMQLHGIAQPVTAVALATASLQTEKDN
# Outline: as §1
# ERG = target: T4, ERG (Homo sapiens, UniProt P11308 1-479); details: protein: recombinant; tags: N-terminal GST; dsDNA, one strand shown
# T4 sequence: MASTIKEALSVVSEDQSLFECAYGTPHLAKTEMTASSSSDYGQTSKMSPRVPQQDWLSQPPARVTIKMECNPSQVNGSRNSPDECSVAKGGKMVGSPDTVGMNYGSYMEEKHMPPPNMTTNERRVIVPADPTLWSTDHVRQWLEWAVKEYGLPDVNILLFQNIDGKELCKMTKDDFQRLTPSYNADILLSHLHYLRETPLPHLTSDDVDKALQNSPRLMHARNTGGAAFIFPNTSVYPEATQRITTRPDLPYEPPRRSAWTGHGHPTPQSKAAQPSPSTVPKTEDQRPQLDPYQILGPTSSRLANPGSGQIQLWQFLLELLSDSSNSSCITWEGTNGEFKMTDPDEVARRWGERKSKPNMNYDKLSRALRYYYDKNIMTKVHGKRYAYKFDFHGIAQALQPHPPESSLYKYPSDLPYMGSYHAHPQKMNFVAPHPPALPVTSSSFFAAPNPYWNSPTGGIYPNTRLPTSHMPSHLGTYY
# Outline: as §1
# ELF1 = ELF1 (Homo sapiens, UniProt P32519 1-619); details: protein: recombinant; tags: N-terminal GST; dsDNA, one strand shown
# ELF1, sequence (P32519 whole entry): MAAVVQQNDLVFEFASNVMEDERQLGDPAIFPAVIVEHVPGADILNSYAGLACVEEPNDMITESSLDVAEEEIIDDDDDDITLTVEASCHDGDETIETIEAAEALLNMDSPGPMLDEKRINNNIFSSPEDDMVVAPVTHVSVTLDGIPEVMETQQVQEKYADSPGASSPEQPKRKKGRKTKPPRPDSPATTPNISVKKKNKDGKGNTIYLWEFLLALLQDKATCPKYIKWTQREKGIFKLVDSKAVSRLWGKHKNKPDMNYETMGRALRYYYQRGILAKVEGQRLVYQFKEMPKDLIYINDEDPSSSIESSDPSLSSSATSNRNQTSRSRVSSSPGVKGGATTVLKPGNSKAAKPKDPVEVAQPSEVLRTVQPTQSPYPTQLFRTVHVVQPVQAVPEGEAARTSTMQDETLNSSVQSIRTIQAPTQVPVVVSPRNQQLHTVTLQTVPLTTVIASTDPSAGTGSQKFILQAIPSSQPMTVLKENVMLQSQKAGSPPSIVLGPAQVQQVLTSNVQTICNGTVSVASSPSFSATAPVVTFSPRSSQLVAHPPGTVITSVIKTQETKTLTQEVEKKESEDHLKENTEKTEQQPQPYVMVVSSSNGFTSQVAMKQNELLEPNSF
# Outline: as §1
# EHF = target: T5, EHF (Homo sapiens, UniProt Q9NZC4 1-300); details: protein: recombinant; tags: N-terminal GST; dsDNA, one strand shown
# T5 sequence: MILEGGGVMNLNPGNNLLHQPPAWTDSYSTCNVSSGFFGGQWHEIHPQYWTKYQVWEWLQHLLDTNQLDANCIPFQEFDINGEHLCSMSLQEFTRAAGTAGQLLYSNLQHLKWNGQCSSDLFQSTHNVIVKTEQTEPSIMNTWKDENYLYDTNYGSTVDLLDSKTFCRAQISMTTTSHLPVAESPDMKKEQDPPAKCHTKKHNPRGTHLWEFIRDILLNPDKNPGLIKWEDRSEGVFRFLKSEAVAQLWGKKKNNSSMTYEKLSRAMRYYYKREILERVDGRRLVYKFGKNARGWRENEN
# Outline: as §1
# SPI1 = SPI1 (Homo sapiens, UniProt P17947 1-270); details: protein: recombinant; tags: N-terminal GST; dsDNA, one strand shown
# Outline: as §1
# SPIB = SPIB (Homo sapiens, UniProt Q01892 1-262); details: protein: recombinant; tags: N-terminal GST; dsDNA, one strand shown
# SPIB, sequence (Q01892 whole entry): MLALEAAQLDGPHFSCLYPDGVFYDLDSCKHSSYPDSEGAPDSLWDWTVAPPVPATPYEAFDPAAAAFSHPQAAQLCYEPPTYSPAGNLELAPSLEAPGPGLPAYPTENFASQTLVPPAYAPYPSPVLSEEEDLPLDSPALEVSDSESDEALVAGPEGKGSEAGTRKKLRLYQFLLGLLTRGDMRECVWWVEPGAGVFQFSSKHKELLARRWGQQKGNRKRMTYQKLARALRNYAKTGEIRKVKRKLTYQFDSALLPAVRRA
# Outline: as §1
# ELK3 = target: T6, ELK3 (Homo sapiens, UniProt P41970 1-407); details: protein: recombinant; tags: N-terminal GST; dsDNA, one strand shown
# T6 sequence: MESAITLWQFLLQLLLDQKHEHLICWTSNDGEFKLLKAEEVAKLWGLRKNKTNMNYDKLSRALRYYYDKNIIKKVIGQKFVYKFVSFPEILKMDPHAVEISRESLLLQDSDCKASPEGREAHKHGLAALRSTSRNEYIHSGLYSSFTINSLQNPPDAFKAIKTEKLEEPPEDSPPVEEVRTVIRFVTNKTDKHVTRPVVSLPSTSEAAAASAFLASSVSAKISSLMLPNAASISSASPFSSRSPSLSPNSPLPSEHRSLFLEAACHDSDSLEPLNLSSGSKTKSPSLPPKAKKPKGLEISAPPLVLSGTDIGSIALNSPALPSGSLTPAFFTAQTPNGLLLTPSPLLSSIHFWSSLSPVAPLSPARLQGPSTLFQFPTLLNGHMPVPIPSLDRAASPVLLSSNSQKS
# Outline: as §1
# FEV = target: T7, FEV (Homo sapiens, UniProt Q99581 1-238); details: protein: recombinant; tags: N-terminal GST; dsDNA, one strand shown
# T7 sequence: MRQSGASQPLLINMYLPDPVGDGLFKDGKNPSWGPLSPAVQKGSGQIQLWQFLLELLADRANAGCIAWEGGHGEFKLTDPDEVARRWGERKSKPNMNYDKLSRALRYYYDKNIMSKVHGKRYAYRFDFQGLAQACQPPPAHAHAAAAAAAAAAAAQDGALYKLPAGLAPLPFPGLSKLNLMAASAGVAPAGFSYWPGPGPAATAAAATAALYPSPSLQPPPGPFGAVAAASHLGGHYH
# Outline: as §1
# ETV5 = ETV5 (Homo sapiens, UniProt P41161 1-510); details: protein: recombinant; tags: N-terminal GST; dsDNA, one strand shown
# ETV5, sequence (P41161 whole entry): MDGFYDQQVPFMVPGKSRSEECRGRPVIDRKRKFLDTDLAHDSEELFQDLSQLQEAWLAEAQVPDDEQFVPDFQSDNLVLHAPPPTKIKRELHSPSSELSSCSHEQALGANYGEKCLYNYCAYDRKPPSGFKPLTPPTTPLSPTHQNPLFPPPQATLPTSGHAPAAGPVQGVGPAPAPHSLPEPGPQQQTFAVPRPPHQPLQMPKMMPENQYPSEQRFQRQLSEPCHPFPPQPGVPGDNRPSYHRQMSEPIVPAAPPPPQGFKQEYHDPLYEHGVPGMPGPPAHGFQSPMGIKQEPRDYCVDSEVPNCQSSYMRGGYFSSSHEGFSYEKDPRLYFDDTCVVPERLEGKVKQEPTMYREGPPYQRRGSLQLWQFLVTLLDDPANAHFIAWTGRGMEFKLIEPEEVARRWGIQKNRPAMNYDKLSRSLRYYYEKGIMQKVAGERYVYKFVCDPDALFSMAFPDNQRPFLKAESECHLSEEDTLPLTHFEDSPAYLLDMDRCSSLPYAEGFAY
# Outline: as §1
# HSF1 = HSF1 (Homo sapiens, UniProt Q00613 1-529); details: protein: recombinant; tags: N-terminal GST; chain copies: 3; dsDNA, one strand shown
# HSF1, sequence (Q00613 whole entry): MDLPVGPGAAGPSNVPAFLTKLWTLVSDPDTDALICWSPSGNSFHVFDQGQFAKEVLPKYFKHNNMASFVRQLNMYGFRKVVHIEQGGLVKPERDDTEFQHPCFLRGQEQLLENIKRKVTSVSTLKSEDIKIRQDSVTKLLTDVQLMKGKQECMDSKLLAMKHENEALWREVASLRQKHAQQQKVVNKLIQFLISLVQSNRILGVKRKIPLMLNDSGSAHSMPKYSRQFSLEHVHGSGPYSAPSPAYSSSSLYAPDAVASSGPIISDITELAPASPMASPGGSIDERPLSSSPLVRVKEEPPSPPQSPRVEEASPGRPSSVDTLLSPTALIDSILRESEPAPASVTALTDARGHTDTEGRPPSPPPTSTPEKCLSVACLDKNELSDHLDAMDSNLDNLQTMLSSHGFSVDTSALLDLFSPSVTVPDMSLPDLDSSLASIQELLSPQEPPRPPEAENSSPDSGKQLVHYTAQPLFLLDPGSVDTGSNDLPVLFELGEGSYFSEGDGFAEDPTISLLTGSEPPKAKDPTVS
# Outline: as §1
# SPIC = target: T8, SPIC (Homo sapiens, UniProt Q8N5J4 1-248); details: protein: recombinant; tags: N-terminal GST; dsDNA, one strand shown
# T8 sequence: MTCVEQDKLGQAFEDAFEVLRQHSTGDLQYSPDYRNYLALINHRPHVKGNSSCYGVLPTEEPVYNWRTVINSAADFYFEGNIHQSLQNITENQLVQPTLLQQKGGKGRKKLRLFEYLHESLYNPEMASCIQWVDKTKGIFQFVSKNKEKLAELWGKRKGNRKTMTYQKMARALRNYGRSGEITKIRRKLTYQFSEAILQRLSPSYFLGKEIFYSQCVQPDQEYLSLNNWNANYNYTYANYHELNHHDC
# Outline: as §1
# ELF4 = ELF4 (Homo sapiens, UniProt Q99607 1-663); details: protein: recombinant; tags: N-terminal GST; dsDNA, one strand shown
# ELF4, sequence (Q99607 whole entry): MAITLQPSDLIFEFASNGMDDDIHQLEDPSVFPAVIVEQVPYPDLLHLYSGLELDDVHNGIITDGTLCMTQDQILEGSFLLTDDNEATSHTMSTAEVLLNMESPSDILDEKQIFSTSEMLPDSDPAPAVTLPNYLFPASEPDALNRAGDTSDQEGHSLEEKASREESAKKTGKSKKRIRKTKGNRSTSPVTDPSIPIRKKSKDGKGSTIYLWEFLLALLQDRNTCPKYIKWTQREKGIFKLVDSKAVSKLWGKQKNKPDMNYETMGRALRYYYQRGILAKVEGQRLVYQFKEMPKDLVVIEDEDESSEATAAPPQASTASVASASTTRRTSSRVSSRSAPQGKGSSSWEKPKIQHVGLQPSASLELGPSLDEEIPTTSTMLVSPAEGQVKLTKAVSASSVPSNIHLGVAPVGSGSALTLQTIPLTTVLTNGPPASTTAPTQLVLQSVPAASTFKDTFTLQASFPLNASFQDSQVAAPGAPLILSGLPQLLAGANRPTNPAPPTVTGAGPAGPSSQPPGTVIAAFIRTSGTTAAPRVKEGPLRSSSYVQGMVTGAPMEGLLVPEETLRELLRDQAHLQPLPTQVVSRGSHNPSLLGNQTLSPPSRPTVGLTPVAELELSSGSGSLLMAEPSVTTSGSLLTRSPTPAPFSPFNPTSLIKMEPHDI
# Outline: as §1
# ELK4 = target: T9, ELK4 (Homo sapiens, UniProt P28324-2 1-405); details: protein: recombinant; tags: N-terminal GST; dsDNA, one strand shown
# T9 sequence: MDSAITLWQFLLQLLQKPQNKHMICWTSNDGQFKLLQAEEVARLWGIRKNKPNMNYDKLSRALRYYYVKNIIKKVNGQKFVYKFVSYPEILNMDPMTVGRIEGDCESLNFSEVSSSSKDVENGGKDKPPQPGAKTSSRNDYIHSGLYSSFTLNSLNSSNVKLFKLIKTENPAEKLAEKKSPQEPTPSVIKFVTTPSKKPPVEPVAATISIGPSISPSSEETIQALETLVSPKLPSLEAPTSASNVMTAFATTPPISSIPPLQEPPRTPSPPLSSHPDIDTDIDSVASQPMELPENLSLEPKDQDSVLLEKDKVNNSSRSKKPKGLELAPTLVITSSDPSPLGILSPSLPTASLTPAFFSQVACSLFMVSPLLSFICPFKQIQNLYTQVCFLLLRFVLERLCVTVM
# Outline: as §1
# ETV2 = target: T10, ETV2 (Homo sapiens, UniProt O00321 1-342); details: protein: recombinant; tags: N-terminal GST; dsDNA, one strand shown
# T10 sequence: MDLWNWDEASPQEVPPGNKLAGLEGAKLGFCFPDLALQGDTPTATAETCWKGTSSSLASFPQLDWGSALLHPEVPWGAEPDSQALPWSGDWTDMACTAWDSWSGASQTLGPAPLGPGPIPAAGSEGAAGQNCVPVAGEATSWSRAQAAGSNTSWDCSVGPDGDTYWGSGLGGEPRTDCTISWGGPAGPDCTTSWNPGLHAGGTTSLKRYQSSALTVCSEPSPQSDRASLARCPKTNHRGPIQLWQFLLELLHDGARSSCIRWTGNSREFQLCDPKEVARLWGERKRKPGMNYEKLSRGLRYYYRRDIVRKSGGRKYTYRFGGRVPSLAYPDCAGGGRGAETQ
# Outline: as §1
# ELF3 = target: T11, ELF3 (Homo sapiens, UniProt P78545 1-371); details: protein: recombinant; tags: N-terminal GST; dsDNA, one strand shown
# T11 sequence: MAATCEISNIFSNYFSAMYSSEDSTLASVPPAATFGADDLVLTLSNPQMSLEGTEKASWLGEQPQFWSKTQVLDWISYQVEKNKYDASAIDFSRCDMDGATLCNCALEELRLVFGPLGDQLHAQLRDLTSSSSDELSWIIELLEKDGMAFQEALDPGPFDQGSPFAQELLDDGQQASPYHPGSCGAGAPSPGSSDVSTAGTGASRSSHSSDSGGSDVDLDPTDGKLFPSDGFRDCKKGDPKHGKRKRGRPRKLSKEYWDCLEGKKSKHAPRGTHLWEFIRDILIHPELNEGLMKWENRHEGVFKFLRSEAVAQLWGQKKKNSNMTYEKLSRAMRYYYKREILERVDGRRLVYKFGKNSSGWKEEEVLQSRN
# Outline: as §1
# CRX = CRX (Homo sapiens, UniProt O43186 1-299); details: protein: recombinant; tags: N-terminal GST; dsDNA, one strand shown
# CRX, sequence (O43186 whole entry): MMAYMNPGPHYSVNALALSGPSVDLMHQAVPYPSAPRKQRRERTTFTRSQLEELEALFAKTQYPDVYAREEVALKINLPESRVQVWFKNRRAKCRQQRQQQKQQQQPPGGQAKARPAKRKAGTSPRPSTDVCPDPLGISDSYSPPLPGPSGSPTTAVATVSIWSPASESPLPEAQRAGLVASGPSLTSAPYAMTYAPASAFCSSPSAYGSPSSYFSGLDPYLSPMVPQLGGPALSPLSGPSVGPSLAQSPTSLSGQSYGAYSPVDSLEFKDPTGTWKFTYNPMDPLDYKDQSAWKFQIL
# Outline: as §1
# ETV1 = ETV1 (Homo sapiens, UniProt P50549 1-477); details: protein: recombinant; tags: N-terminal GST; dsDNA, one strand shown
# ETV1, sequence (P50549 whole entry): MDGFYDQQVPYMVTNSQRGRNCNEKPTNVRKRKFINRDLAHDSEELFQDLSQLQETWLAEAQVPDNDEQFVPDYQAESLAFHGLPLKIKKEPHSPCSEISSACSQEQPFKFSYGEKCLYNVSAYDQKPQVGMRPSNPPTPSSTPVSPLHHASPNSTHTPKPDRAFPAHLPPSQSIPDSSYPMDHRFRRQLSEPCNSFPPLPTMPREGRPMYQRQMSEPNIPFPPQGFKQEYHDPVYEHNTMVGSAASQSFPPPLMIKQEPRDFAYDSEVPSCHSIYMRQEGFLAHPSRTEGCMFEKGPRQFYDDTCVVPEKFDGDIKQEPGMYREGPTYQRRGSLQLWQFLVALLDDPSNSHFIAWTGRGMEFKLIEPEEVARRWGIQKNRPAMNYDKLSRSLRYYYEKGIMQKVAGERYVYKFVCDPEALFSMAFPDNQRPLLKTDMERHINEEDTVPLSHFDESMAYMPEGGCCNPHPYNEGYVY
# Outline: as §1
sequence,measurement,setting,value
TTTTGC,binding signal,FLI1,"1.51 fold enrichment (6-mer frequency, TF over GST control)"
same,binding signal,ELK1,"1.39 fold enrichment (6-mer frequency, TF over GST control)"
same,binding signal,GABPA,"1.38 fold enrichment (6-mer frequency, TF over GST control)"
same,binding signal,ERG,"1.26 fold enrichment (6-mer frequency, TF over GST control)"
same,binding signal,ELF1,"1.42 fold enrichment (6-mer frequency, TF over GST control)"
same,binding signal,EHF,"1.28 fold enrichment (6-mer frequency, TF over GST control)"
same,binding signal,SPI1,"1.43 fold enrichment (6-mer frequency, TF over GST control)"
same,binding signal,SPIB,"1.45 fold enrichment (6-mer frequency, TF over GST control)"
same,binding signal,ELK3,"1.42 fold enrichment (6-mer frequency, TF over GST control)"
same,binding signal,FEV,"1.3 fold enrichment (6-mer frequency, TF over GST control)"
same,binding signal,ETV5,"1.34 fold enrichment (6-mer frequency, TF over GST control)"
same,binding signal,HSF1,"1.36 fold enrichment (6-mer frequency, TF over GST control)"
same,binding signal,SPIC,"1.25 fold enrichment (6-mer frequency, TF over GST control)"
same,binding signal,ELF4,"1.42 fold enrichment (6-mer frequency, TF over GST control)"
same,binding signal,ELK4,"1.3 fold enrichment (6-mer frequency, TF over GST control)"
same,binding signal,ETV2,"1.53 fold enrichment (6-mer frequency, TF over GST control)"
same,binding signal,ELF3,"1.34 fold enrichment (6-mer frequency, TF over GST control)"
same,binding signal,CRX,"1.41 fold enrichment (6-mer frequency, TF over GST control)"
same,binding signal,ETV1,"1.34 fold enrichment (6-mer frequency, TF over GST control)"
